Results filed as inconclusive are left out. Unmarked numbers belong to inactive results. Calls of active or inactive are those of the source. The call rests on the fitted dose curve; in most records, active means well fitted curve in the direction sought with a large enough effect; inconclusive means small, poorly fitted or top-dose-only effect, or another doubt; inactive means no such curve, though single readings can be large; an effect the other way counts as inactive or inconclusive.
Key:
[1] = Quantitative High-Throughput drug screen in 47 multiple myeloma cell lines against the NCATS MIPE library collection: KMS26_JCRB cell viability assay (AID 1918975); further: nearly all actives have a fitted effect of over 45% in size
How it was run: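 Myeloma cells (500 per well) were exposed to MIPE 4.0 compounds by pin transfer and incubated 48 hours at 37C, 5% CO2. Viability was read as ATP by CellTiter-Glo luminescence, normalised to DMSO (100%) and media-only (0%) wells.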

[2] = Quantitative High-Throughput drug screen in 47 multiple myeloma cell lines against the NCATS MIPE library collection: MOLP8_DSMZ cell viability assay (AID 1918977); further: nearly all actives have a fitted effect of over 45% in size
How it was run: (§1)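 qHTS format: cells plated (500/well), pin-dosed with MIPE 4.0 compounds, kept 48 h at 37 °C. Readout was CellTiter-Glo luminescence, median RLU.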

[3] = Quantitative High-Throughput drug screen in 47 multiple myeloma cell lines against the NCATS MIPE library collection: NCIH929_DSMZ cell viability assay (AID 1918978); further: nearly all actives have a fitted effect of over 35% in size
How it was run: as §1

[4] = Quantitative High-Throughput drug screen in 47 multiple myeloma cell lines against the NCATS MIPE library collection: MM1S_ATCC cell viability assay (AID 1918980); further: nearly all actives have a fitted effect of over 45% in size
How it was run: as §1

[5] = Quantitative High-Throughput drug screen in 47 multiple myeloma cell lines against the NCATS MIPE library collection: MM1R_ATCC cell viability assay (AID 1918981); further: nearly all actives have a fitted effect of over 35% in size
How it was run: as §1

[6] = Quantitative High-Throughput drug screen in 47 multiple myeloma cell lines against the NCATS MIPE library collection: LP1_DSMZ cell viability assay (AID 1918982); further: nearly all actives have a fitted effect of over 35% in size
How it was run: as §1

[7] = Quantitative High-Throughput drug screen in 47 multiple myeloma cell lines against the NCATS MIPE library collection: KMS28PE_JCRB cell viability assay (AID 1918983); further: nearly all actives have a fitted effect of over 35% in size
How it was run: as §1

[8] = Quantitative High-Throughput drug screen in 47 multiple myeloma cell lines against the NCATS MIPE library collection: L363_DSMZ cell viability assay (AID 1918984); further: nearly all actives have a fitted effect of over 40% in size
How it was run: as §1

[9] = Quantitative High-Throughput drug screen in 47 multiple myeloma cell lines against the NCATS MIPE library collection: OPM1_PLB cell viability assay (AID 1918989); further: nearly all actives have a fitted effect of over 40% in size
How it was run: as §1

[10] = Quantitative High-Throughput drug screen in 47 multiple myeloma cell lines against the NCATS MIPE library collection: SKMM1_PLB cell viability assay (AID 1919863); conditions: SKMM1 myeloma viability, CellTiter-Glo ATP, 48 h; viability: stronger effect = lower value; further: nearly all actives have a fitted effect of over 35% in size
How it was run: as §1

[11] = Quantitative High-Throughput drug screen in 47 multiple myeloma cell lines against the NCATS MIPE library collection: U266_ATCC cell viability assay (AID 1919864); further: nearly all actives have a fitted effect of over 35% in size
How it was run: as §1

[12] = Quantitative High-Throughput drug screen in 47 multiple myeloma cell lines against the NCATS MIPE library collection: XG6_PLB cell viability assay (AID 1919865); further: nearly all actives have a fitted effect of over 40% in size
How it was run: as §1

[13] = Quantitative High-Throughput drug screen in 47 multiple myeloma cell lines against the NCATS MIPE library collection: XG1_PLB cell viability assay (AID 1919866); further: nearly all actives have a fitted effect of over 35% in size
How it was run: as §1

[14] = Quantitative High-Throughput drug screen in 47 multiple myeloma cell lines against the NCATS MIPE library collection: KMS21BM_JCRB cell viability assay (AID 1918974); conditions: ATP luminescence, 48 h; viability: at 45.8 µM (top of the series) unless noted
How it was run: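 Viability readout: CellTiter-Glo luminescence following 5 min room-temperature incubation with reagent. Prior exposure: 48 h, 37C, humidified 5% CO2, 500 cells per well.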

[15] = Quantitative High-Throughput drug screen in 47 multiple myeloma cell lines against the NCATS MIPE library collection: MMM1_PLB cell viability assay (AID 1918976); further: nearly all actives have a fitted effect of over 35% in size
How it was run: as §1

[16] = Quantitative High-Throughput drug screen in 47 multiple myeloma cell lines against the NCATS MIPE library collection: OCIMY1_PLB cell viability assay (AID 1918979); further: nearly all actives have a fitted effect of over 35% in size
How it was run: as §1

[17] = Quantitative High-Throughput drug screen in 47 multiple myeloma cell lines against the NCATS MIPE library collection: KMS34_JCRB cell viability assay (AID 1918985); further: nearly all actives have a fitted effect of over 40% in size
How it was run: as §1

[18] = Quantitative High-Throughput drug screen in 47 multiple myeloma cell lines against the NCATS MIPE library collection: OCIMY7_PLB cell viability assay (AID 1918987); further: nearly all actives have a fitted effect of over 65% in size
How it was run: as §1

[19] = Quantitative High-Throughput drug screen in 47 multiple myeloma cell lines against the NCATS MIPE library collection: OCIMY5_PLB cell viability assay (AID 1918988); further: nearly all actives have a fitted effect of over 65% in size
How it was run: as §1
Potency means the concentration at half of the fitted maximal effect.

SMILES	Potency [1]	Potency [2]	Potency [3]	Potency [4]	Potency [5]	Potency [6]	Potency [7]	Potency [8]	Potency [9]	viability [10]	Potency [11]	Potency [12]	Potency [13]	Potency [14]	Potency [15]	Potency [16]	Potency [17]	Potency [18]	Potency [19]	Potency [10]
O=C(O)Cn1nnc(-c2cc(N3CCC(Oc4cc(F)ccc4Br)CC3)no2)n1	inactive	inactive	inactive	8.33 µM (active)	inactive	inactive	inactive	inactive	inactive	126%	inactive	inactive	inactive							
O=C(O)c1ccc2c(c1)nc(Nc1cccc(Cl)c1)c1ccncc12		10.5 µM (active)	3.72 µM (active)		10.5 µM (active)		13.2 µM (active)	4.69 µM (active)	9.35 µM (active)		5.26 µM (active)	3.72 µM (active)	4.18 µM (active)	3.32 µM (active)	14.8 µM (active)	18.7 µM (active)	10.5 µM (active)	2.35 µM (active)	13.2 µM (active)	10.5 µM (active)
Nc1ccc(C(=O)c2cc3c(ccc4ccccc43)[nH]2)cc1	16.6 µM (active)		18.7 µM (active)			5.26 µM (active)	9.35 µM (active)		7.43 µM (active)		14.8 µM (active)	0.662 µM (active)	0.662 µM (active)		6.62 µM (active)		4.18 µM (active)	0.743 µM (active)	2.64 µM (active)	2.96 µM (active)
N#Cc1c(O)c2c(-c3ccc(-c4ccccc4O)cc3)csc2[nH]c1=O	inactive	inactive	inactive		inactive	inactive		inactive			inactive	inactive	inactive			inactive	inactive		inactive	
CN(C)CCCN=c1c2ccccc2n(C)c2[nH]c(=O)n(C)c(=O)c12	26.4 µM (active)	6.62 µM (active)		3.72 µM (active)	18.7 µM (active)		16.6 µM (active)		6.62 µM (active)		8.33 µM (active)	5.9 µM (active)	14.8 µM (active)		16.6 µM (active)		18.7 µM (active)		18.7 µM (active)	14.8 µM (active)
Nc1ccc(S(=O)(=O)Nc2ncccn2)cc1	inactive	inactive		inactive	inactive	inactive			inactive	155%	inactive	inactive	inactive			inactive				
Nc1nccc(Oc2ccc(NC(=O)c3c[nH]cc(-c4ccc(F)cc4)c3=O)cc2F)c1Cl	33.2 µM (active)	20.9 µM (active)	20.9 µM (active)		2.35 µM (active)	18.7 µM (active)	37.2 µM (active)		23.5 µM (active)		20.9 µM (active)	16.6 µM (active)	18.7 µM (active)		23.5 µM (active)		18.7 µM (active)	18.7 µM (active)	26.4 µM (active)	23.5 µM (active)
Cn1c2cc(S(C)=O)sc2c2cnn(Cc3cccc(N)c3)c(=O)c21 (centres undefined)	inactive		inactive	inactive			inactive		inactive	114%	inactive	inactive	inactive		3.32 µM (active)	inactive	inactive			
COc1ccc(C=Cc2cc(OC)c(OC)c(OC)c2)cc1O						inactive		inactive	inactive	34.9%	inactive	inactive	inactive	inactive	inactive	inactive	inactive	inactive		
CCOC(=O)C1=C(C)NC2=C(C(=O)CC(C)(C)C2)C1c1ccc(-c2ccccc2)cc1 (centres undefined)	16.6 µM (active)	16.6 µM (active)	20.9 µM (active)	23.5 µM (active)					16.6 µM (active)		26.4 µM (active)				23.5 µM (active)		18.7 µM (active)	3.72 µM (active)	20.9 µM (active)	23.5 µM (active)
O=C(O)CCCc1c[nH]c2ccccc12	inactive	inactive			inactive	inactive	inactive	inactive	inactive	113%	inactive		inactive			inactive	inactive			
CC1(C)CCC(c2ccc(Cl)cc2)=C(CN2CCN(c3ccc(C(=O)NS(=O)(=O)c4ccc(N[C@H](CCN5CCOCC5)CSc5ccccc5)c(S(=O)(=O)C(F)(F)F)c4)cc3)CC2)C1	0.105 µM (active)		13.2 µM (active)	0.332 µM (active)		20.9 µM (active)	0.469 µM (active)		5.26 µM (active)		14.8 µM (active)	11.8 µM (active)	16.6 µM (active)		0.0935 µM (active)	7.43 µM (active)	9.35 µM (active)	0.001 µM (active)	0.0372 µM (active)	
